According to PubChem BioAssay AID1159580 (chemical genetic matrix, 2015):
Out of some 5,500 compounds screened, about 2,000 (36%) were called active. Inconclusive results (about 18%) are left out. Cut-off read from the data, not from the text of the source: active = normalized growth mostly below about 0.91 (no sharp cut-off); inconclusive = no clear call, values can overlap the other calls; inactive = mostly above about 0.92. This is one part of the list.

Assay: chemical genetic growth profiling, strain panel (AID 1159580);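 note: tested at 20 µM; growth read once vehicle control cultures reached saturation at 30 °C; 1 = growth at the plate median or of vehicle wells; lower values mean less growth of the strain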
Conditions: S. cerevisiae deletion strains, growth OD

Measured: normalized growth

C/C=C(\C)C(=O)OC1[C@@H]2C=C3C4CC(=O)O[C@@H](c5ccoc5)[C@]4(C)CCC3[C@@](C)(C2=O)[C@@H](C(O)C(=O)OC)C1(C)C (stereo partly drawn)
inactive: locus YBR021W, strain FUR4, hits give low values 1 | locus YBR229C, strain ROT2, hits give low values 0.997 | locus YCL029C, strain bik1, hits give low values 1.01 | locus YDL035C, strain GPR1, hits give low values 0.994 | locus YDL074C, strain BRE1, hits give low values 1.03 | locus YDL101C, strain DUN1, hits give low values 1.01 | locus YDL134C, strain PPH21, hits give low values 1.01 | locus YDL185W, strain tfp1, hits give low values 1.02 | locus YDL192W, strain arf1, hits give low values 1.01 | locus YDR101C, strain arx1, hits give low values 1.01 | locus YDR162C, strain NBP2, hits give low values 1.01 | locus YDR318W, strain mcm21, hits give low values 1.02 | locus YDR388W, hits give low values 1.02 | locus YDR502C, strain sam2, hits give low values 1.03 | locus YER110C, hits give low values 1.01 | locus YER155C, strain BEM2, hits give low values 1 | locus YER167W, strain BCK2, hits give low values 0.994 | locus YGL078C, strain dbp3, hits give low values 1.03 | locus YGL086W, strain mad1, hits give low values 1.01 | locus YGL248W, strain PDE1, hits give low values 1 | locus YGR135W, strain pre9, hits give low values 1.03 | locus YGR252W, strain gcn5, hits give low values 1.02 | locus YHR079C, strain IRE1 (second series), hits give low values 1.03 | locus YHR094C, strain hxt1, hits give low values 1.03 | locus YHR129C, strain ARP1, hits give low values 1 | locus YHR200W, strain rpn10, hits give low values 1.02 | locus YIL066C, strain RNR3, hits give low values 0.997 | locus YIL073C, strain SPO22, hits give low values 1.05 | locus YIL125W, strain kgd1, hits give low values 1.01 | locus YIR030C, strain dcg1, hits give low values 1.02 | locus YJL095W, strain BCK1, hits give low values 1.03 | locus YJL134W, strain LCB3, hits give low values 1.01 | locus YJL168C, strain set2, hits give low values 1.02 | locus YJL187C, strain SWE1 (second series), hits give low values 1.02 | locus YJR043C, strain POL32, hits give low values 0.983 | locus YJR075W, strain HOC1, hits give low values 1.02 | locus YKL009W, strain mrt4, hits give low values 1 | locus YKL068W, hits give low values 1.01 | locus YKL085W, strain MDH1 (second series), hits give low values 0.996 | locus YKL085W, strain MDH1, hits give low values 0.996 | locus YKL190W, strain CNB1, hits give low values 1 | locus YKR001C, strain vps1, hits give low values 1.03 | locus YLR039C, strain RIC1, hits give low values 1 | locus YLR058C, strain SHM2, hits give low values 1 | locus YLR102C, strain apc9, hits give low values 1.01 | locus YLR262C, strain YPT6, hits give low values 0.97 | locus YLR268W, strain sec22, hits give low values 1.02 | locus YLR342W, strain FKS1 (second series), hits give low values 0.998 | locus YLR371W, strain rom2, hits give low values 1.02 | locus YLR418C, strain cdc73, hits give low values 1.05 | locus YML016C, strain PPZ1, hits give low values 0.999 | locus YML032C, strain rad52, hits give low values 1.02 | locus YML124C, strain tub3, hits give low values 1.01 | locus YMR078C, strain ctf18, hits give low values 1.01 | locus YMR223W, strain ubp8, hits give low values 1.02 | locus YMR307W, strain GAS1, hits give low values 0.998 | locus YNL067W, strain RPL9B, hits give low values 1.02 | locus YNL128W, strain TEP1, hits give low values 1 | locus YNL233W, strain BNI4, hits give low values 1.05 | locus YNL250W, strain rad50, hits give low values 1.01 | locus YNL271C, strain bni1, hits give low values 1.02 | locus YNL298W, strain CLA4, hits give low values 1.01 | locus YNL307C, strain MCK1, hits give low values 1.01 | locus YNR052C, strain pop2, hits give low values 1.03 | locus YOL006C, strain TOP1, hits give low values 0.976 | locus YOL012C, strain htz1 1.07 | locus YOL147C, strain pex11, hits give low values 1.01 | locus YOR061W, strain CKA2, hits give low values 1 | locus YOR069W, strain VPS5, hits give low values 1 | locus YOR136W, strain idh2, hits give low values 1.01 | locus YOR144C, strain elg1, hits give low values 1.01 | locus YOR184W, strain ser1, hits give low values 1 | locus YOR316C, strain cot1, hits give low values 1.01 | locus YPR119W, strain clb2, hits give low values 1.02 | locus YPR141C, strain kar3, hits give low values 1.02 | locus YPR163C, strain tif3, hits give low values 1.01 | locus YPR167C, strain met16, hits give low values 1.02 | strain wtn01, hits give low values 0.994
